High-throughput results from PubChem.
Shown are actives, neighbours in structure and some others; about 7.2% of the full set was active somewhere.
Efflux pump mplx: inhibitors of Candida efflux pumps in yeast, primary screen, S. cerevisiae, Nile Red, multiplex; S. cerevisiae Candida pump triplex; inhibition, % at 10 µM; actives 0.44% (n = 330,000);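 active = plate passing quality check with inhibition over a set limit, or well fluorescence over plate mean plus 4 SD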;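 also: Nile Red retained in pooled yeast measured as flow cytometry median fluorescence; 0% = buffer negative control and 100% = Enniatin B positive control; higher means more Nile Red kept so more efflux inhibition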
ALR inh: inhibitors of human ALR sulfhydryl oxidase, primary screen, biochemical, H2O2 detection, HRP-luminol luminescence, single point | FAD-linked sulfhydryl oxidase ALR (Homo sapiens), P55789 | purified ALR, DTT oxidation | inhibition, % (no concentration beside the values) | actives 3.8% (n = 290,000) | AID 485317, 2010;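 active = mean replicate inhibition above about 79%, with every replicate also reaching it, limit read from the data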
Target sequence (P55789 whole entry, looked up): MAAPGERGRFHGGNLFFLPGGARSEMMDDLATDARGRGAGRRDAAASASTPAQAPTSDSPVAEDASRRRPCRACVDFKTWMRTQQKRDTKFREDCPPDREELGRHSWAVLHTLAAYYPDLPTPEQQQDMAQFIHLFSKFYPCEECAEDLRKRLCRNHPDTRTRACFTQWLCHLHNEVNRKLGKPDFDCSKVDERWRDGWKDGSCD
Bfl-1 A1 inh: caspase 3/7 activation in MEF A1-2A-BIM cells, primary screen, A1 inhibitor project, cell-based, luminescence, HTS. AID 2462, 2010. actives 0.066% (n = 330,000). Caspase-Glo 3/7 luminescence, 3 h; percent of clofoctol response, vehicle zero. caspase activation, % (concentration not given with the values);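 active = over half of replicate activation scores above 10%, or exactly half above 10 with the replicate mean above 10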
VLA-4 inh: inhibition in human VLA-4 binding assay, primary screen, VLA-4 allosteric modulator project, MLPCN library, flow cytometry, VLA-4 expressing cells; Integrin alpha-4 (Homo sapiens), P13612; ligand binding flow cytometry; inhibition, % (about 7 µM as worked out from the volumes in the protocol); actives 0.2% (n = 330,000); in the data active = inhibition above about 50%
SUMO Mot1 rescue: yeast Mot1-301 growth rescue at high temperature, primary screen, SUMOylation pathway inhibitor project, S. cerevisiae, ATP luminescence, 38.5C. growth rescue, % at 18.8 µM. S. cerevisiae Mot1-301 growth rescue; percent above DMSO median, 100 means doubled. AID 2716, 2010. actives 1% (n = 320,000);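 active = every valid replicate shows activation above 250% relative to neutral control wells; inactive = the rest, any valid replicate at or below 250%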;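 also: OY570 slx delta 5 strain wells were the positive control but not used for scaling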
AHR activator: AHR activators, primary screen, cell-based, luminescence, luciferase reporter, human. AHR-responsive luciferase reporter cells. activation, % at 5 µM. actives 2.5% (n = 320,000). AID 2796, 2010; in the data active = activation above about 47%;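 also: 0% = vehicle wells and 100% = reference agonist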
AHR act confirm: AHR activators, confirmation, cell-based, luminescence, luciferase reporter, human | shares compounds with AHR activator | human cells, AHR-responsive luciferase reporter | activation, % at 9 µM | actives 87% (n = 2,300) | AID 2845, 2010; in the data active = activation above about 49%;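 also: HepG2 hepatoma cells carrying a DRE-driven firefly luciferase reporter; 0% = vehicle wells and 100% = reference agonist wells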
PXR counter: human PXR activators, counter-screen for AHR activator project, cell-based, luciferase luminescence; shares compounds with AHR activator; cell-based PXR reporter; activation, % at 11.6 µM; actives 88% (n = 2,300); in the data active = activation above about 11%;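 also: human hepatoma DPX-2 cells expressing full-length human PXR; 0% = DMSO and 100% = reference agonist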
Target sequence (O75469 whole entry, looked up): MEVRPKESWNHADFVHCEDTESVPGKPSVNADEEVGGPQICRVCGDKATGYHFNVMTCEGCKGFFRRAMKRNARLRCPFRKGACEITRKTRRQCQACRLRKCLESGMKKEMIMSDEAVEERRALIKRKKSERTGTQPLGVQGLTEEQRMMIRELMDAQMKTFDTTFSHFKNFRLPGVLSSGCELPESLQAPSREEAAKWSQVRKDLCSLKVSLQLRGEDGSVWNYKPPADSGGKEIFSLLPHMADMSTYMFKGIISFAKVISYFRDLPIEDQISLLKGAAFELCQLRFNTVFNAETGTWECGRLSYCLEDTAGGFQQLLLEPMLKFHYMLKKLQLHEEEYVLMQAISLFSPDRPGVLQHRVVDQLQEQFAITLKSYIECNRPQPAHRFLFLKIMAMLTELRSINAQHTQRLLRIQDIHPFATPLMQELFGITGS
* = called active by the depositor; i = inactive; ? = inconclusive; nt = no result shown.

SMILES	Efflux pump mplx	ALR inh	Bfl-1 A1 inh	VLA-4 inh	SUMO Mot1 rescue	AHR activator	AHR act confirm	PXR counter
COc1cc2c(cc1NC(=S)Nc1cccc(C(F)(F)F)c1)oc1ccccc12	0.0	3.4	-0.3	3.3	-11.7	106.8*	92.1*	29.3*
CN(Cc1cn[nH]c1-c1ccc(-c2ccccc2)cc1)CC1CCOCC1	-0.1	nt	-0.2	11.6	12.6	16.2	nt	nt
COc1ccccc1NC(=S)N(Cc1ccco1)Cc1cc2ccc(C)c(C)c2[nH]c1=O	1.0	-2.0	0.7	34.2	221.1	38.2	nt	nt
N/C(=N\OC(=O)c1ccccc1Cl)c1cccnc1	0.0	-0.5	-8.3	3.5	nt	102.1*	103.9*	5.2
Cc1nc(NC(=O)c2ccco2)sc1C(=O)Nc1ccc(Br)cc1	-0.1	-7.0	-1.4	27.3	7.6	108.4*	144.8*	79.5*
CC(=O)c1c(C)[nH]c(C(=O)Nc2cc(C)ccc2C)c1C	-0.1	nt	0.5	-11.4	6.0	118.4*	92.6*	37.9*
CCOc1ccccc1NC(=O)c1ccc(OCC)c([N+](=O)[O-])c1	0.1	nt	1.4	9.6	8.8	1.2	nt	nt
COCCN(CC(=O)NCC1CCCO1)C(=O)CCC(=O)Nc1ccccn1 (centres undefined)	-0.1	-3.1	-0.3	10.8	7.2	0.4	nt	nt
O=C(Cc1ccc(F)cc1)Oc1ccc(C(=S)N2CCCC2)cc1	0.1	-0.6	0.1	18.4	-24.1	-1.1	nt	nt
O=C(Nc1nc2ccc(Cl)cc2s1)C1CC1	0.1	65.8	-0.1	-0.7	71.8	113.8*	76.9*	19.3*
O=C1COCC(=O)N1CCc1c[nH]c2ccccc12	0.0	1.6	0.6	-3.8	1.9	83.2*	108.2*	12.0*
COc1ccc(NC(=O)COCC(=O)Nc2ccc(C)cc2)cc1	0.1	-10.1	-0.5	4.5	-8.6	5.4	nt	nt
CC(=O)Nc1cccc(NC(=O)CSc2ccc(C(F)(F)F)cc2[N+](=O)[O-])c1	0.0	-12.1	-0.2	-16.6	8.0	6.9	nt	nt
CCn1c(=O)cc(OCC(=O)NCc2ccc(C)o2)c2ccccc21	-0.1	12.4	0.6	0.8	38.9	96.1*	45.9	24.7*
COc1ccc(Cl)cc1NC(=O)C(OC)c1ccccc1 (centres undefined)	0.1	-38.9	1.1	3.5	-1.8	101.2*	96.6*	47.3*
CCOc1ccccc1Nc1nc(N)nc(CSc2nccc(C)n2)n1	0.1	4.4	1.3	4.3	546.6	81.5*	70.0*	59.9*
CC(C)CNC(=S)N(CCCO)Cc1cc2cc3c(cc2[nH]c1=O)OCO3	-0.1	0.5	-0.5	-22.0	3.5	91.7*	100.2*	19.1*
O=C(N/N=C/c1cc(Br)cs1)c1c[nH]c2ccccc12	0.0	23.7	-0.9	0.3	66.6	91.3*	144.9*	25.7*
Cc1cc(/C=C2/NC(=O)NC2=O)c(C)n1-c1ccccn1	-0.2	9.4	0.0	i	10.2	136.6*	87.9*	22.6*
CCC(C)(C)n1nnnc1C(c1cccs1)N1CCc2ccccc21 (centres undefined)	0.2	43.7	-0.5	-3.6	-9.0	5.5	nt	nt
Nc1nc(NCC2CCCO2)nc(Nc2cccc(Cl)c2)c1[N+](=O)[O-] (centres undefined)	0.2	1.5	0.0	-4.8	-7.7	99.0*	27.3	16.2*
COc1cccc(Nc2nc(C)cc(C)c2C#N)c1	-0.1	2.0	-0.4	-3.8	-3.7	79.2*	63.4*	31.5*
N#Cc1ccc(C23OCCN2CCn2c3c3ccccc3[n+]2[O-])cc1 (centres undefined)	-0.2	6.6	-1.0	3.8	0.1	111.8*	122.0*	46.5*
COc1ccccc1NC(=O)C1CCCN(c2cnccn2)C1 (centres undefined)	0.0	4.6	nt	-1.1	nt	95.8*	79.8*	24.0*
CCNc1c(N)c(=O)oc2ccccc12	0.0	60.4	-0.2	1.0	-8.1	24.9	nt	nt
SMILES	Efflux pump mplx	ALR inh	Bfl-1 A1 inh	VLA-4 inh	SUMO Mot1 rescue	AHR activator	AHR act confirm	PXR counter
CCCn1c(CNc2ccc(Br)cc2)nc2ccccc21	0.5	62.1	-0.3	7.4	61.3	101.3*	93.0*	51.0*
Cn1cc(SCC(=O)NC2CCCCC2)c2ccccc21	-0.4	39.4	2.3	-0.7	2.9	88.2*	6.3	108.3*
Cc1cccn2c(=O)c(C=O)c(N3CCN(c4ccccc4)CC3)nc12	0.0	74.3	0.2	0.5	20.5	95.2*	81.0*	65.2*
COc1cc(NC(=O)C/C(C)=N/NC(=O)C(OC)c2ccccc2)c(OC)cc1Cl (centres undefined)	-0.3	nt	0.6	15.3	5.2	105.2*	24.0	10.1
COc1ccc(C2(C)NC(=O)N(CC(=O)Nc3c(C)n(C)n(-c4ccccc4)c3=O)C2=O)cc1 (centres undefined)	-0.1	-24.2	0.3	7.7	204.8	0.3	nt	nt
Cc1ccccc1C1CC(c2cccs2)Nc2nnnn21 (centres undefined)	0.1	nt	-0.6	-7.9	-0.9	-2.4	nt	nt
O=C(CN1CCC(n2nnc3cc(F)ccc32)CC1)Nc1ccccc1N1CCOCC1	0.0	4.2	0.1	3.7	-0.5	-2.0	nt	nt
COc1cc(NC(=O)C2CC(=O)N(CCc3ccc(F)cc3)C2)cc(OC)c1OC (centres undefined)	0.0	-12.2	-0.1	-9.8	-10.9	0.7	nt	nt
Cc1ccc(C)c(NC(=O)CN(C)C(=O)c2cccc(N3C(=O)CCC3=O)c2)c1	-0.1	2.3	-0.3	2.9	-8.1	1.4	nt	nt
COC(=O)COc1ccc(S(=O)(=O)Nc2ccc(NC(C)=O)cc2)cc1C	0.7	1.4	?	0.0	-24.2	4.2	nt	nt
COc1ccc(C)c2sc(NNC(=O)COc3ccccc3)nc12	-0.2	2.0	0.2	6.0	-12.8	79.5*	98.6*	14.6*
Cc1c(C(=O)N2CCN(CCc3ccccn3)CC2)oc2ccc(Cl)cc12	0.1	-23.7	0.3	9.0	7.5	-1.1	nt	nt
Cc1ccc(C=Nc2ccccc2C(N)=O)o1	-0.2	-8.1	-6.6	9.4	-12.6	15.6	nt	nt
Cc1ccsc1C(=O)OC(C)C(=O)Nc1ccc(Cl)cn1 (centres undefined)	-0.1	1.5	-0.1	4.1	36.2	0.3	nt	nt
O=C(c1ccccc1)N1CCc2ccccc21	0.0	nt	-0.5	-5.1	3.9	0.3	nt	nt
